We go through 40 compounds from PubChem BioAssay (Tox21).

Each structure is given as a SMILES string. Records with an inconclusive call do not appear. Values without a mark were called inactive. The call rests on the fitted dose curve.
On the % scale 0 is the no-effect control and ±100 the full control effect.

The target of this assay is Progesterone receptor (Homo sapiens) (UniProt P06401). Nature of the assay: qHTS assay to identify small molecule agonists of the progesterone receptor (PR) signaling pathway (AID 1346784). Further: nearly all actives have a fitted effect of over 30% in size. The settings on record: PR-UAS-bla HEK293T, beta-lactamase FRET ratio, 16 h; series mostly up to 92.4 µM; activation: at the top concentration. An excerpt: U.S. Tox21 Program National Center for Advancing Translational Sciences [NCATS] NIH Chemical Genomics Center [NCGC] U.S. Environmental Protection Agency [EPA] National Institutes of Environmental Health Sciences [NIEHS] National Toxicology Program [NTP] U.S. Food and Drug Administration [FDA] […] Endocrine disrupting chemicals (EDCs) and their interactions with steroid hormone receptors like PR causes disruption of normal endocrine function. To identify the compounds that activate PR signaling, a PR-UAS-bla GripTite cell line i.e. PR-UAS-bla HEK 293T (Invitrogen, Carlsbad, CA, USA) containing a beta-lactamase reporter gene under the control of an Upstream Activator Sequence (UAS) was used to screen Tox21 10K compound library.
Sequence of Progesterone receptor (Homo sapiens) (P06401 whole entry, looked up): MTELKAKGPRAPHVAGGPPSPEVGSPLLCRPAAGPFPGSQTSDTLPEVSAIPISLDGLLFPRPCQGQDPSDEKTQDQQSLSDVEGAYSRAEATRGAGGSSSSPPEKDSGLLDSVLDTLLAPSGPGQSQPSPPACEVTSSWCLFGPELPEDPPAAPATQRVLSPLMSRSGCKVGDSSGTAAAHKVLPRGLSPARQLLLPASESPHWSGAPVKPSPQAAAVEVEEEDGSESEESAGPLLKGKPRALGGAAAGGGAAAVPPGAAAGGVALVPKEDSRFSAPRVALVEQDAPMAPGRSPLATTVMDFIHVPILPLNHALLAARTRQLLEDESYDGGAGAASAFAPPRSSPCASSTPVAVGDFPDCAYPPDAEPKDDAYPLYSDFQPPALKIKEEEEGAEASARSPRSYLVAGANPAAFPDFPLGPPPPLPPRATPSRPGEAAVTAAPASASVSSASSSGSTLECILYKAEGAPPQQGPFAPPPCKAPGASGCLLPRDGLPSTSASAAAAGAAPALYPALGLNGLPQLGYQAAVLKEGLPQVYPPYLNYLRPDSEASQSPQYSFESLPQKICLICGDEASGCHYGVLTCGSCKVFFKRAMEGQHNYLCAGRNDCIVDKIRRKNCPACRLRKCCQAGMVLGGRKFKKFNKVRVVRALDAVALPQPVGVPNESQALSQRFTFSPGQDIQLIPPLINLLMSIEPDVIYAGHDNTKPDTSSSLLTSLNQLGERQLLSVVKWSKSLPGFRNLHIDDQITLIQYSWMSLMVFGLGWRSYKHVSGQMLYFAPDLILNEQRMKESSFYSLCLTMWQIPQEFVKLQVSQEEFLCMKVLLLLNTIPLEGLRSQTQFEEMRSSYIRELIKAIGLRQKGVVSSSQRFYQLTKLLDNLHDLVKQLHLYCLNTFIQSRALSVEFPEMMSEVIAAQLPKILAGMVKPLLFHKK
Tox21 Assay Protocol Summary: PR-UAS-bla HEK 293T cells were dispensed at 3,000 cells/5 uL of assay medium containing 2% charcoal stripped FBS per well into black wall/clear-bottom 1536-well plates using a Multidrop Combi (ThermoFisher Scientific, Waltham, MA) dispenser. After the assay plates were incubated at a 37C and 5% CO2 for 6hr, 23 nL of compounds dissolved in DMSO, positive controls or DMSO only was transferred to the assay plate by a Pintool station (Kalypsys, San Diego, CA). The plates were incubated at 37C and 5% CO2 for 16hr. Then 1 uL of LiveBLAzer B/G FRET substrate was added using a BioRAPTR FRD (Flying Reagent Dispenser, Aurora Discovery, San Diego, CA). After the plates were incubated at room temperature for 2 hours, fluorescence intensity was measured by an Envision plate reader (PerkinElmer, Shelton, CT).
For orientation: qHTS replaces the single test concentration by a dilution series.
Turning to `O=S(=O)(O)c1cccc2c(S(=O)(=O)O)cccc12`, the “activation” value was -0.904%.

Regarding `CCCO[Si](OCCC)(OCCC)OCCC`, the “activation” value is 0.902%.

As for `CC(=O)c1ccc2ccccc2c1`, the “activation” value is 0.121%.

Turning to `CC(C)C[C@@H](N)C(=O)O`, the activation was -1.5% [at 19 µM].

For the compound `CC(C)COC(=O)c1ccc(N)cc1`, the “activation” value was -1.74% [at 42.5 µM].

In the case of `O=C(O)CNC(=O)c1ccccc1`, the “activation” value was 0.747% [at 42.5 µM].

Regarding `CC(=O)Oc1cccc(C)c1`, the “activation” value was 3.23% [at 42.5 µM].

Consider `CCC(=O)OCc1ccccc1`, for which the “activation” value is 0.682%.

As for `CO[C@@]1(NC(=O)CSC[C@@H](N)C(=O)O)C(=O)N2C(C(=O)O)=C(CSc3nnnn3C)CS[C@@H]21`, the “activation” value was -0.58% [at 42.5 µM].

With `c1coc(CNc2ncnc3nc[nH]c23)c1`, the “activation” value is 0.452%.

`c1ccc2sc(SN3CCOCC3)nc2c1`: the “activation” value is -1.45% [at 42.5 µM].

On to `O=S(=O)(O)c1cccc(S(=O)(=O)O)c1`, for which the “activation” value is -2.26%.

With `CCCCCCCC1CCCC1=O` (stereo not given), the “activation” value was -1.4%.

With `CCCc1ncc(C[n+]2ccccc2C)c(N)n1`, the “activation” value is -0.486% [at 42.5 µM].

Regarding `O=[N+]([O-])c1cncn1CCN1CCOCC1`, the “activation” value was -0.0491% [at 42.5 µM].

For `CC1CCC(CO)CC1` (stereo not given), the “activation” value is 0.605%.

With `CN1CC(=O)N/C1=N/C(=O)Nc1cccc(Cl)c1`, the “activation” value is 2.83% [at 42.5 µM].

Regarding `NC(=O)NC1N=C([O][Al])NC1=O` (stereo not given), the “activation” value was 0.103% [at 42.5 µM].

Consider `CCOc1ccc2nc(S(N)(=O)=O)sc2c1`, for which the “activation” value is 0.564% [at 42.5 µM].

For the compound `CC(N)C12CC3CC(CC(C3)C1)C2` (stereo not given), the “activation” value is 0.319% [at 42.5 µM].

Consider `O=C(O)CC(C(=O)O)S(=O)(=O)O` (stereo not given), for which the “activation” value is -0.896%.

With `O=[N+]([O-])c1ccc(/C=N\O)o1`, the “activation” value was 8.45% [at 42.5 µM].

With `COc1ccccc1OCC1CNC(=O)O1` (stereo not given), the “activation” value is -1.54% [at 42.5 µM].

For the compound `CCN[C@H]1C[C@H](C)S(=O)(=O)c2sc(S(N)(=O)=O)cc21`, the “activation” value was 1.23% [at 42.5 µM].

As for `O=C(CO)[C@@H](O)[C@H](O)[C@@H](O)CO`, the “activation” value was -0.19% [at 42.5 µM].

Regarding `C=CCCC(=O)O`, the “activation” value is -0.659%.

Turning to `C=C(C)C(=O)OCCOCCOCCOCCOC(=O)C(=C)C`, the “activation” value is -0.0566%.

For `CCNS(=O)(=O)c1ccc(C)cc1`, the “activation” value is -0.233%.

For the compound `CC(=O)O[C@@]12CO[C@@H]1C[C@H](O)[C@@]1(C)C(=O)[C@H](O)C3=C(C)[C@@H](OC(=O)[C@H](O)[C@@H](NC(=O)OC(C)(C)C)c4ccccc4)C[C@@](O)([C@@H](OC(=O)c4ccccc4)[C@H]21)C3(C)C`, the “activation” value is 7.38% [at 42.5 µM].

Take `COc1cccc(OC)c1C(=O)N[C@@H]1C(=O)N2[C@@H]1SC(C)(C)[C@@H]2C(=O)O`: the “activation” value was 4.69% [at 42.5 µM].

As to `CC(=O)c1ccccc1[N+](=O)[O-]`, the “activation” value was 0.536%.

In the case of `CCCCOCCOC(=O)COc1cc(Cl)c(Cl)cc1Cl`, the “activation” value was -0.911%.

Consider `Clc1cc(Cl)cc(Cl)c1`, for which the “activation” value was 0.782%.

In the case of `O=C1CCCCCCCCCCCCCCO1`, the “activation” value was 1.29%.

On to `CCCCCCCCN1CCCC1=O`, for which the “activation” value is 0.628%.

Turning to `c1ccc(CCc2ccccc2)cc1`, the “activation” value is 0.0923%.

On to `CC(C)(C)C(=O)Oc1ccc(S(=O)(=O)Nc2ccccc2C(=O)NCC(=O)O)cc1`, for which the “activation” value is -1.34% [at 42.5 µM].

Take `CC(COc1ccccc1)NN` (stereo not given): the “activation” value is 0.642% [at 42.5 µM].

For `CC(CC=O)CC(C)(C)C` (stereo not given), the “activation” value is -2.27%.

Turning to `COC(=O)Nc1ccc(Cl)c(Cl)c1`, the “activation” value is 2.3%.
